From the supplement of paper PMC12297408
“And” between values parts separate entries of the source, which are not always exact repeats. Identical values can stand only once. Counter-ions that a name gives are not always drawn. Values without a mark were called inactive.

What was measured:
[1] = system: Plasmodium falciparum NF54/iGP1_RE9H ulg8 stage V gametocytes; experiment: gametocyte viability (luciferase signal relative to DMSO control) (% of DMSO control); higher = less gametocytocidal activity, active = 50 or less; details: exposure time: 72 h
Summary of the method: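 NF54/iGP1_RE9Hulg8 stage V gametocytes (day 12; ~2.5% gametocytemia, 3% hematocrit) in medium with 0.5% Albumax II were added to 96-well plates of nanolitre-spotted compounds (10 mM DMSO stocks), giving 10 µM or 1 µM, one well each. Plates were incubated 72 h at 37 °C. Then 90 µl was mixed with 10 µl D-luciferin (30 mg/ml) and luminescence was read on an IVIS Lumina II. Viability is relative to the mean of plate DMSO vehicle controls.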

[2] = system: Plasmodium falciparum NF54/iGP1_RE9H ulg8 stage V gametocytes; experiment: gametocyte viability (luciferase signal relative to DMSO control) (% of DMSO control); higher = less gametocytocidal activity, active = 50 or less; details: exposure time: 72 h; remark: listed apart in the source
Method: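 Synchronous P. falciparum NF54/iGP1_RE9H ulg8 mature stage V gametocytes (day 12) were exposed to Cayman Epigenetics Screening Library compounds at 10 µM or 1 µM for 72 h at 37 °C. Viability was read as RE9H luciferase bioluminescence, normalised to DMSO plate controls (100%); 50 µM methylene blue was the positive control.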

Nc1nccc(Oc2ccc(NC(=O)c3c[nH]cc(-c4ccc(F)cc4)c3=O)cc2F)c1Cl
gametocyte viability ([1]; concentration: 1 µM): 102
gametocyte viability ([1]; concentration: 10 µM): 114

COc1cc2nccc(Oc3ccc(NC(=O)C4(C(=O)Nc5ccc(F)cc5)CC4)cc3)c2cc1OC [XL-184 free base (Cabozantinib)]
gametocyte viability ([1]; concentration: 1 µM): 100
gametocyte viability ([1]; concentration: 10 µM): 83.1

O=S(=O)(c1cccc2cnccc12)N1CCCNCC1
gametocyte viability ([1]; concentration: 1 µM): 101
gametocyte viability ([1]; concentration: 10 µM): 110

Cc1cc(Nc2cc(CN3CCOCC3)c3nc(C)c(Cc4ccc(Cl)cc4F)n3n2)n[nH]1
gametocyte viability ([1]; concentration: 1 µM): 95.6
gametocyte viability ([1]; concentration: 10 µM): 97.8

Clc1ccc(Nc2nnc(Cc3ccncc3)c3ccccc23)cc1 [Vatalanib dihydrochloride (PTK787)]
gametocyte viability ([1]; concentration: 1 µM): 111
gametocyte viability ([1]; concentration: 10 µM): 115

COc1ccc2c3n(c(=NC(=O)c4cccnc4)nc2c1OC)CCN3
gametocyte viability ([1]; concentration: 1 µM): 94.4
gametocyte viability ([1]; concentration: 10 µM): 101

O=C(NOCC(O)CO)c1cc(Br)c(F)c(F)c1Nc1ccc(I)cc1F (stereo not drawn)
gametocyte viability ([1]; concentration: 1 µM): 99.1
gametocyte viability ([1]; concentration: 10 µM): 97.3

Cc1cccc(-c2[nH]c(C(C)(C)C)nc2-c2ccc3nccnc3c2)n1
gametocyte viability ([1]; concentration: 1 µM): 94.4
gametocyte viability ([1]; concentration: 10 µM): 91.7

C#Cc1cccc(Nc2ncnc3cc(OC)c(OC)cc23)c1
gametocyte viability ([1]; concentration: 1 µM): 103
gametocyte viability ([1]; concentration: 10 µM): 96.4

Cc1cc(Nc2cc(N3CCN(C)CC3)nc(/C=C/c3ccccc3)n2)n[nH]1
gametocyte viability ([1]; concentration: 1 µM): 90.7
gametocyte viability ([1]; concentration: 10 µM): 71.4

CCOc1cc2ncc(C#N)c(Nc3ccc(F)c(Cl)c3)c2cc1NC(=O)/C=C/CN(C)C [Pelitinib (EKB-569)]
gametocyte viability ([1]; concentration: 1 µM): 85.3
gametocyte viability ([1]; concentration: 10 µM): 99.8

CS(=O)(=O)CCNCc1ccc(-c2ccc3ncnc(Nc4ccc(OCc5cccc(F)c5)c(Cl)c4)c3c2)o1 [Lapatinib Ditosylate (Tykerb)]
gametocyte viability ([1]; concentration: 1 µM): 102
gametocyte viability ([1]; concentration: 10 µM): 98.2

CC(C)n1cnc2c(NCc3ccccc3)nc(NCCO)nc21 [N9-isopropyl-olomoucine]
gametocyte viability ([1]; concentration: 1 µM): 92.7
gametocyte viability ([1]; concentration: 10 µM): 91

CN([C@@H](Cc1ccc(OS(=O)(=O)c2cccc3cnccc23)cc1)C(=O)N1CCN(c2ccccc2)CC1)S(=O)(=O)c1cccc2cnccc12
gametocyte viability ([1]; concentration: 1 µM): 93.8
gametocyte viability ([1]; concentration: 10 µM): 81.8

Cc1ncc(-c2ccnc(Nc3ccc(S(C)(=O)=O)cc3)n2)n1C(C)C
gametocyte viability ([1]; concentration: 1 µM): 115
gametocyte viability ([1]; concentration: 10 µM): 119

CC[C@@H]1C(=O)N(C)c2cnc(Nc3ccc(C(=O)NC4CCN(C)CC4)cc3OC)nc2N1C1CCCC1
gametocyte viability ([2]; concentration: 1 µM): 78.1
gametocyte viability ([2]; concentration: 10 µM): 16.6 (active)
gametocyte viability ([1]; concentration: 1 µM): 80.6
gametocyte viability ([1]; concentration: 10 µM): 63.5

O=C1C(c2c(O)[nH]c3ccccc23)=Nc2ccccc21 [Indirubin]
gametocyte viability ([1]; concentration: 1 µM): 104 and 100
gametocyte viability ([1]; concentration: 10 µM): 113 and 97.3

Nc1ncnc2c1c(-c1cnc3[nH]ccc3c1)nn2C1CCCC1
gametocyte viability ([1]; concentration: 1 µM): 101
gametocyte viability ([1]; concentration: 10 µM): 116

C[S+]([O-])c1ccc(-c2nc(-c3ccc(F)cc3)c(-c3ccncc3)[nH]2)cc1 (stereo not drawn)
gametocyte viability ([1]; concentration: 1 µM): 97.2 and 103
gametocyte viability ([1]; concentration: 10 µM): 109 and 105

COc1cc(C=C(C#N)C(N)=O)cc(CSc2nc3ccccc3s2)c1O
gametocyte viability ([1]; concentration: 1 µM): 111
gametocyte viability ([1]; concentration: 10 µM): 113

CCN(CC)CCNC(=O)c1c(C)[nH]c(/C=C2\C(=O)Nc3ccc(F)cc32)c1C [Sunitinib Malate (Sutent)]
gametocyte viability ([1]; concentration: 1 µM): 102
gametocyte viability ([1]; concentration: 10 µM): 80.7

N#CC(=Cc1ccc2[nH]ccc2c1)C(N)=C(C#N)C#N
gametocyte viability ([1]; concentration: 1 µM): 100
gametocyte viability ([1]; concentration: 10 µM): 104

Cc1cnc(Nc2ccc(N3CCN(C)CC3)cc2)nc1Nc1cccc(S(=O)(=O)NC(C)(C)C)c1
gametocyte viability ([1]; concentration: 1 µM): 91.9
gametocyte viability ([1]; concentration: 10 µM): 66.6
